# HttQ103 aggreg = reduces HttQ103-GFP aggregates in PC12 cells. AID 1688. Potency, µM (doses to about 46.1 µM), inactives show at the highest dose activity change, negative = inhibition, usual class: inhibitors. PC12 HttQ103-GFP aggregates, Acumen cytometry, 40 h. 220,000 compounds, 1.1% hits; also: % is scaled to controls: 0 for no effect and ±100 for the full control effect; nearly all actives have a fitted effect of over 60% in size
#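 Aggregate formation scored by laser-scanning cytometer (488 excitation, 500–530 emission) in lysed PC12 cells expressing Q103-GFP after 100 nM tebufenozide induction; library tested in dose series, with ATPLite reagent added in the multiplex.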
# HTT ATP protect = protects HTT-Q103 PC12 cells, measured by ATP. PC12 HTT-Q103 induced, cytoprotection, ATP luminescence, 40 h. Potency, µM (doses to about 56.4 µM), inactives show cytoprotection (ATP increase), most hits filed as activators. 230,000 compounds, 0.14% hits; also: % of control where 0% means no effect; nearly all actives have a fitted effect of over 45% in size
#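 Compounds added alongside 100 nM tebufenozide, which induces toxic Q103 huntingtin exon 1-GFP in stable PC12 cells; surviving cells quantified by luminescent ATP measurement. Medium: phenol red-free DMEM, 5% equine and 5% calf serum.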
# HPGD inh = HPGD (human) dehydrogenase inhibition | purified HPGD, NADH fluorescence kinetic, PGE2 substrate | Potency, µM, without a hit: top-dose activity change, negative = inhibition, most hits filed as inhibitors | 150,000 compounds, 4.3% hits; active = well fitted inhibition curve with a large enough effect, not every such curve was filed as active; inconclusive = small, poorly fitted or top-dose-only effect, or another doubt; inactive = no such curve, though single readings can be large or run the other way; also: % is scaled to controls: 0 for no effect and ±100 for the full control effect
# Target sequence (P15428 whole entry, looked up): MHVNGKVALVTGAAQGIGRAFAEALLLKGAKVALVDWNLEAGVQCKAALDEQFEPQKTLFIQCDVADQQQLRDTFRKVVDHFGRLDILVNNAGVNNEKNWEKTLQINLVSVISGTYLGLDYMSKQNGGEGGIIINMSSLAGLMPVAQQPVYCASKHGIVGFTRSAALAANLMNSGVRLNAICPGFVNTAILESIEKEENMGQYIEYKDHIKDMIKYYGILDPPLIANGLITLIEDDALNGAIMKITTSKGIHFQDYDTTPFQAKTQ
#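 20 nM HPGD preincubated 15 min at room temperature with compound in 50 mM Tris-HCl pH 8, 0.01% Tween 20. Started with 1 mM NAD+ and 30 uM prostaglandin E2; NADH fluorescence (360/450 nm) read 5 times over 30-s intervals, last minus first.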
# ALDH1A1 inh = blocks purified human ALDH1A1 activity | P00352 | Purified ALDH1A1, NADH fluorescence, propionaldehyde substrate | Potency, µM (titrated, usually from 75.3 µM), without a hit: top-dose activity, negative = inhibition, hits mostly inhibitors | 220,000 compounds, 7.3% hits; active = well fitted inhibition curve with a large enough effect, not every such curve was filed as active; inconclusive = small, poorly fitted or top-dose-only effect, or another doubt; inactive = no such curve, though single readings can be large or run the other way;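 also: plate controls were no enzyme wells and a reference inhibitor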
# Lamin A splicing = modulators of lamin A splicing. HeLa LMNA splicing GFP/RFP minigene ratio, 48 h. Potency, µM (highest dose often 46.1 µM), for the others: top-dose ratio change, negative = inhibition, hits mostly inhibitors. 200,000 compounds, 0.01% hits; active = well fitted inhibition curve with a large enough effect in the signal ratio, with a control signal flat, not every such curve was filed as active; inconclusive = small, poorly fitted or top-dose-only effect, or effect the other way, or a change in a side signal; the % refers to the signal ratio; also: % is scaled to controls: 0 for no effect and ±100 for the full control effect
#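 S3 HeLa cells stably expressing lamin A-EGFP splicing minigene plus DsRed2, 600 cells/well, 48 h compound exposure at 37C. Laser-scanning cytometry; analysed as GFP (500-530 nm)/RFP (575-640 nm) total intensity ratio; 0.5% DMSO vehicle.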
# The depositor's hits bear a star; u = inconclusive; x = no result given; [ ] = remark or other dose. A selection: hits, their analogues and other compounds. The true share with any hit is near 8.8%. Unless noted, calls follow the shape of the dose curve; as a rule, active = well fitted curve in the direction sought with a large enough effect; inconclusive = small, poorly fitted or top-dose-only effect, or another doubt; inactive = no such curve, though single readings can be large; an effect the other way counts as inactive or inconclusive. Potency is read from the fitted curve at half-maximal effect.
SMILES,HttQ103 aggreg,HTT ATP protect,HPGD inh,ALDH1A1 inh,Lamin A splicing
O=C(O)C(Cc1ccccc1)N1CCS(=O)(=O)CC1 (configuration not stated),5%,2µM*,x,2%,u
O=C(Nc1ccc(S(=O)(=O)NC2CCCC2)cc1)c1cnccn1,-25%,10%[10 µM],7.9µM*,u,-9%
O=[N+]([O-])c1ccc(O)c(/C=N\N=C2c3ccccc3-c3ccccc32)c1,11µM*,26%[10 µM],-18%,-8%,u
Cc1ccc(Cl)cc1NC(=O)c1cc2c(=O)n3cccc(C)c3nc2n1C,x,x,x,x,9%[46 µM]
Cc1sc(NC(=O)CSc2nnc(C)c(=O)[nH]2)c(C#N)c1C,6%,-6%,-17%,14µM*,0%
CN(c1ccc(C(=O)NCCSCc2ccco2)cc1)S(C)(=O)=O,3%,26%,u,2.5µM*,-1%
Cc1cc(C)nc(NC(=O)C(c2ccccc2)c2ccccc2)c1,-30%,43%[10 µM],-1%,14µM*,-1%
Cc1cc(CNCc2c(C(=O)N3CCCCCCC3)nc3ccc(Cl)cn23)nn1C,-7%[9.22 µM],-19%[10 µM],x,16µM*,11%[46 µM]
Cc1ccc(C)c2[nH]c(=O)c(CCNC(=O)c3ccc(S(=O)(=O)N(C)C)cc3)cc12,u,-12%,-5%,22µM*,-1%
CC(C)CCn1c(SCc2ccc(Cl)cc2)nc2c1c(=O)[nH]c(=O)n2C,10%,-42%,25µM*,11µM*,u
CNc1ncc(C(=O)c2ccc(-c3ccccc3)cc2)s1,-11%[9.22 µM],1%[10 µM],x,x,x
Cn1c(SCC(=O)Nc2nc3ccccc3s2)ncc(C(=O)Nc2ccc(Cl)cc2)c1=O,x,x,x,x,14%[46 µM]
COC(=O)[C@H](Cc1ccccc1)NC(=O)O[C@H]1C(=O)c2cc(OC)ccc2O[C@@H]1c1ccc(OC)c(Br)c1,x,17%,-4%,4%,x
CCOc1ccc(CNC(=O)Cn2c(=O)c3cccn3c3ccc(F)cc32)cc1OC,x,x,x,x,6%[46 µM]
O=C(/C=C/NNC(=O)c1ccccc1)c1ccc(Br)cc1,-11%[9.22 µM],-34%,-23%,u,5%
CCCCn1c(Cc2ccccc2)n[nH]c1=S,-6%,-19%[10 µM],u,14µM*,-12%
Cc1cc(O)c2c(-c3ccccc3)cc(=O)oc2c1,-25%,-5%[0.074 µM],-14%,u,-6%
Cc1ccc(C(=O)Nc2cccnc2)cc1[N+](=O)[O-],-16%,-12%,x,-8%,x
CCCN(CCC)C1=N/C(=C\c2ccco2)C(=O)N1c1ccccc1,28%,-9%,u,14µM*,6%
CC1=C(C)CC(C(=O)N2CCN(Cc3ccccc3)CC2)C(C(=O)O)C1 (configuration not stated),-7%,5%,-6%,14µM*,-6%
CCN1CCN(Cc2cc(=O)oc3cc(C)cc(C)c23)CC1,9%,18%,-8%,-3%,-5%
O=C1Nc2ccccc2C1(O)C/C(=N/O)c1ccccc1 (configuration not stated),u,x,x,14%,x
O=C(NCc1cccnc1)C(=O)NCC(c1ccco1)N1CCN(c2ccccc2F)CC1 (configuration not stated),7%,-2%[10 µM],-11%,11µM*,u
CCC(=O)[C@@H](c1ccccc1)c1ccccn1,x,1%[10 µM],-3%,25%[13.5 µM],x
Cn1c(SCC(=O)N/N=C/C=C/c2ccccc2[N+](=O)[O-])nc2ccccc21,1%,8%[10 µM],-5%,u,-24%
SMILES,HttQ103 aggreg,HTT ATP protect,HPGD inh,ALDH1A1 inh,Lamin A splicing
Cc1ccc2c(Cl)c(C(=O)NCc3cccnc3)sc2c1,-25%,-25%,u,12%,46%
CCOc1ccccc1C(=O)Nc1cccc(-c2nc3ccccc3s2)c1,x,x,x,x,10%[46 µM]
COc1cccc(-n2nnnc2SCC(=O)NCCc2ccccc2)c1,-6%,12%,-15%,u,14%
COc1ccc(C(NC(=O)c2cccnc2)c2cc(Cl)c3cccnc3c2O)cc1OC (configuration not stated),2.8µM*,-76%,-15%,6%,u
O=C1c2cccnc2C(O)N1Cc1ccco1 (configuration not stated),-16%,-17%[10 µM],5%,20µM*,-5%
O=C1[C@H]2[C@H]3[C@H](O)[C@H](O)C/C(=N/OC[C@@H](O)COCc4ccco4)[C@@H]3CC[C@@H]2C(=O)N1C1CCCCC1,x,u,x,2%[13.5 µM],x
